Where a chain is given by its changes, count along the chain named. Over roughly 16,000 sequences, “ka relative to ugcaugu” has its median near 0.096; the highest 2% begin near 0.35. This excerpt belongs to a sample that is enriched for the highest values.

B1: UUCCUGU (DNA:RNA)
RNA: GGGAGACCGGAAUUCAGAUUGUCCUUCCUGUUUAAAUCCCGUCGUAGCCACCA
DNA 1: CAATCTGAATTCCGGTCTCCC
DNA 2: TGGTGGCTACGACGGGATT
B2: GGACAAA (DNA:RNA)
RNA: B1 RNA with U25G, U26G, C27A, U29A, G30A, U31A
DNA 1: CAATCTGAATTCCGGTCTCCC
DNA 2: TGGTGGCTACGACGGGATT
B3: CCCAACC (DNA:RNA)
RNA: B1 RNA with U25C, U26C, C28A, U29A, G30C, U31C
DNA 1: CAATCTGAATTCCGGTCTCCC
DNA 2: TGGTGGCTACGACGGGATT
B4: GCCACAA (DNA:RNA)
RNA: B1 RNA with U25G, U26C, C28A, U29C, G30A, U31A
DNA 1: CAATCTGAATTCCGGTCTCCC
DNA 2: TGGTGGCTACGACGGGATT
B5: UGUAAGU (DNA:RNA)
RNA: B1 RNA with U26G, C27U, C28A, U29A
DNA 1: CAATCTGAATTCCGGTCTCCC
DNA 2: TGGTGGCTACGACGGGATT
B6: UCAGUAU (DNA:RNA)
RNA: B1 RNA with U26C, C27A, C28G, G30A
DNA 1: CAATCTGAATTCCGGTCTCCC
DNA 2: TGGTGGCTACGACGGGATT
B7: AUUAGAG (DNA:RNA)
RNA: B1 RNA with U25A, C27U, C28A, U29G, G30A, U31G
DNA 1: CAATCTGAATTCCGGTCTCCC
DNA 2: TGGTGGCTACGACGGGATT
B8: CCAGAGU (DNA:RNA)
RNA: B1 RNA with U25C, U26C, C27A, C28G, U29A
DNA 1: CAATCTGAATTCCGGTCTCCC
DNA 2: TGGTGGCTACGACGGGATT
B9: GUCCGAG (DNA:RNA)
RNA: B1 RNA with U25G, U29G, G30A, U31G
DNA 1: CAATCTGAATTCCGGTCTCCC
DNA 2: TGGTGGCTACGACGGGATT
B10: GUGUAUA (DNA:RNA)
RNA: B1 RNA with U25G, C27G, C28U, U29A, G30U, U31A
DNA 1: CAATCTGAATTCCGGTCTCCC
DNA 2: TGGTGGCTACGACGGGATT
B11: UUGUGUA (DNA:RNA)
RNA: B1 RNA with C27G, C28U, U29G, G30U, U31A
DNA 1: CAATCTGAATTCCGGTCTCCC
DNA 2: TGGTGGCTACGACGGGATT
B12: GUCGUGU (DNA:RNA)
RNA: B1 RNA with U25G, C28G
DNA 1: CAATCTGAATTCCGGTCTCCC
DNA 2: TGGTGGCTACGACGGGATT
B13: GAGUUUG (DNA:RNA)
RNA: B1 RNA with U25G, U26A, C27G, C28U, G30U, U31G
DNA 1: CAATCTGAATTCCGGTCTCCC
DNA 2: TGGTGGCTACGACGGGATT
B14: GUUUGUG (DNA:RNA)
RNA: B1 RNA with U25G, C27U, C28U, U29G, G30U, U31G
DNA 1: CAATCTGAATTCCGGTCTCCC
DNA 2: TGGTGGCTACGACGGGATT
B15: GUUGUGU (DNA:RNA)
RNA: B1 RNA with U25G, C27U, C28G
DNA 1: CAATCTGAATTCCGGTCTCCC
DNA 2: TGGTGGCTACGACGGGATT
B16: GUGUCGU (DNA:RNA)
RNA: B1 RNA with U25G, C27G, C28U, U29C
DNA 1: CAATCTGAATTCCGGTCTCCC
DNA 2: TGGTGGCTACGACGGGATT
B17: GAGUUGU (DNA:RNA)
RNA: B1 RNA with U25G, U26A, C27G, C28U
DNA 1: CAATCTGAATTCCGGTCTCCC
DNA 2: TGGTGGCTACGACGGGATT
B18: GUGUGUA (DNA:RNA)
RNA: B1 RNA with U25G, C27G, C28U, U29G, G30U, U31A
DNA 1: CAATCTGAATTCCGGTCTCCC
DNA 2: TGGTGGCTACGACGGGATT
B19: GUGUUUG (DNA:RNA)
RNA: B1 RNA with U25G, C27G, C28U, G30U, U31G
DNA 1: CAATCTGAATTCCGGTCTCCC
DNA 2: TGGTGGCTACGACGGGATT
B20: CGUUUUG (DNA:RNA)
RNA: B1 RNA with U25C, U26G, C27U, C28U, G30U, U31G
DNA 1: CAATCTGAATTCCGGTCTCCC
DNA 2: TGGTGGCTACGACGGGATT
B21: UAUACUA (DNA:RNA)
RNA: B1 RNA with U26A, C27U, C28A, U29C, G30U, U31A
DNA 1: CAATCTGAATTCCGGTCTCCC
DNA 2: TGGTGGCTACGACGGGATT
B22: CUUGGCU (DNA:RNA)
RNA: B1 RNA with U25C, C27U, C28G, U29G, G30C
DNA 1: CAATCTGAATTCCGGTCTCCC
DNA 2: TGGTGGCTACGACGGGATT
B23: AAGCCAC (DNA:RNA)
RNA: B1 RNA with U25A, U26A, C27G, U29C, G30A, U31C
DNA 1: CAATCTGAATTCCGGTCTCCC
DNA 2: TGGTGGCTACGACGGGATT
B24: CUGCCGC (DNA:RNA)
RNA: B1 RNA with U25C, C27G, U29C, U31C
DNA 1: CAATCTGAATTCCGGTCTCCC
DNA 2: TGGTGGCTACGACGGGATT
B25: UACUCGG (DNA:RNA)
RNA: B1 RNA with U26A, C28U, U29C, U31G
DNA 1: CAATCTGAATTCCGGTCTCCC
DNA 2: TGGTGGCTACGACGGGATT
B26: CAGGGUU (DNA:RNA)
RNA: B1 RNA with U25C, U26A, C27G, C28G, U29G, G30U
DNA 1: CAATCTGAATTCCGGTCTCCC
DNA 2: TGGTGGCTACGACGGGATT
B27: CCUACAU (DNA:RNA)
RNA: B1 RNA with U25C, U26C, C27U, C28A, U29C, G30A
DNA 1: CAATCTGAATTCCGGTCTCCC
DNA 2: TGGTGGCTACGACGGGATT
B28: UGUCUCG (DNA:RNA)
RNA: B1 RNA with U26G, C27U, G30C, U31G
DNA 1: CAATCTGAATTCCGGTCTCCC
DNA 2: TGGTGGCTACGACGGGATT
B29: UGAAGGC (DNA:RNA)
RNA: B1 RNA with U26G, C27A, C28A, U29G, U31C
DNA 1: CAATCTGAATTCCGGTCTCCC
DNA 2: TGGTGGCTACGACGGGATT
B30: AUUUCAU (DNA:RNA)
RNA: B1 RNA with U25A, C27U, C28U, U29C, G30A
DNA 1: CAATCTGAATTCCGGTCTCCC
DNA 2: TGGTGGCTACGACGGGATT
B31: CACACCG (DNA:RNA)
RNA: B1 RNA with U25C, U26A, C28A, U29C, G30C, U31G
DNA 1: CAATCTGAATTCCGGTCTCCC
DNA 2: TGGTGGCTACGACGGGATT

This assay deals with T1, RBFOX1 RRM RbFoxmut (Fox-RRM*) (Homo sapiens, UniProt Q9NWB1 109-208, R118D;E147R;N151S;E152T).
T1 sequence: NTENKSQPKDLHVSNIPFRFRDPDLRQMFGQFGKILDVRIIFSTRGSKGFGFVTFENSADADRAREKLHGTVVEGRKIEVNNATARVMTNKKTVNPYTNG
Kind of assay: EMSA; HiTS-Eq, 1 nM pool, 10 min; buffer printed only for the single-RNA assays: 10 mM Tris pH 7.5, 150 mM NaCl, 3.4 mM EDTA, 0.001% NP-40, 30 C. Conditions: tags: His6 N-terminal (pET28a); label: 5' 32P. The gist of the method: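 Relative association constants, normalised to the cognate motif, were derived by comparing read counts of each RNA species with those of the control reaction. The RNA sequenced was the free fraction, separated by 8% native PAGE after a 10 min equilibration in 50 µL of 1 nM 5′-radiolabelled RNA (7 randomized nucleotides) with increasing concentrations of purified wild-type or mutant RbFox RRM.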
(In general: A gel shift assay detects complexes by their altered migration in electrophoresis.)
Regarding B1, the binding signal was 0.0952 KA relative to UGCAUGU. In the case of B2 it was 0.0761 KA relative to UGCAUGU; in that of B3, 0.0535 KA relative to UGCAUGU; in that of B4, 0.0608 KA relative to UGCAUGU. Turning to B5, the binding signal was 0.118 KA relative to UGCAUGU. On to B6, for which the binding signal was 0.116 KA relative to UGCAUGU. In the case of B7 it was 0.146 KA relative to UGCAUGU; in that of B8, 0.126 KA relative to UGCAUGU; in that of B9, 0.129 KA relative to UGCAUGU. As for B10, the binding signal is 0.166 KA relative to UGCAUGU.

Turning to B11, the binding signal was 0.315 KA relative to UGCAUGU.

For B12, the binding signal is 0.187 KA relative to UGCAUGU. In the case of B13 it was 0.361 KA relative to UGCAUGU; in that of B14, 0.462 KA relative to UGCAUGU. For B15, the binding signal was 0.224 KA relative to UGCAUGU. In the case of B16 it was 0.164 KA relative to UGCAUGU; in that of B17, 0.138 KA relative to UGCAUGU; in that of B18, 0.371 KA relative to UGCAUGU. Turning to B19, the binding signal was 0.68 KA relative to UGCAUGU.

As to B20, the binding signal is 0.133 KA relative to UGCAUGU. In the case of B21 it was 0.0619 KA relative to UGCAUGU.

For B22, the binding signal was 0.102 KA relative to UGCAUGU. As for B23, the binding signal was 0.0884 KA relative to UGCAUGU.

In the case of B24, the binding signal was 0.116 KA relative to UGCAUGU.

For the molecule B25, the binding signal is 0.0779 KA relative to UGCAUGU. In the case of B26 it was 0.106 KA relative to UGCAUGU; in that of B27, 0.0881 KA relative to UGCAUGU; in that of B28, 0.32 KA relative to UGCAUGU. As for B29, the binding signal is 0.0677 KA relative to UGCAUGU.

Consider B30, for which the binding signal was 0.12 KA relative to UGCAUGU. In the case of B31 it was 0.12 KA relative to UGCAUGU.
